Structures are written as SMILES. Structures can show the parent of a compound that is named as a salt. ± gives the uncertainty stated by the source.

The test system of the assay is NCC-MFS5-C1. The assay can be described thus: cell viability relative to DMSO control; higher = less growth inhibition. To be noted: 10 µM; treatment time: 3 days. The procedure: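 NCC-MFS5-C1 myxofibrosarcoma cells (1x10^4 per well, 384-well) were treated on day 2 with 10 µM of each drug. On day 5, viability was read by CCK-8 absorbance at 450 nm and normalised to the DMSO control (%), n = 2.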
Turning to `O=C(Nc1nc2cccc(-c3ccc(CN4CCS(=O)(=O)CC4)cc3)n2n1)C1CC1` [Filgotinib (GLPG0634)], the cell viability – broadly, a read-out of living cells in per cent, often relative to untreated cells – stood at 93.1 ± 4.5%. Under `C#Cc1cccc(Nc2ncnc3cc(OCCOC)c(OCCOC)cc23)c1` [Erlotinib HCl (OSI-744)] stands 81.6 ± 1%; under `Cc1[nH]c(/C=C2\C(=O)Nc3ccccc32)c(C)c1CCC(=O)O` [Orantinib (TSU-68, SU6668)], 80.2 ± 1.5%. As for `Nc1cc(C(Cl)=C(Cl)Cl)c(S(N)(=O)=O)cc1S(N)(=O)=O` [Clorsulon], the figure is 89.3 ± 2.4%; as for `CC[C@@H]1/C=C(\C)C[C@H](C)C[C@H](OC)[C@H]2O[C@@](O)(C(=O)C(=O)N3CCCC[C@H]3C(=O)O[C@H](/C(C)=C/[C@@H]3CC[C@H](Cl)[C@H](OC)C3)[C@H](C)[C@@H](O)CC1=O)[C@H](C)C[C@@H]2OC` [Pimecrolimus], 41.3 ± 5.4%; as for `O=c1[nH]c(=O)n(C2CCCO2)cc1F` (stereo not given), 88.2 ± 5.4%.

In the case of `C[C@@]12C[C@@]3(O)O[C@@H](O1)[C@]1(COC(=O)c4ccccc4)[C@H]3C[C@@]12O[C@@H]1O[C@H](CO)[C@@H](O)[C@H](O)[C@H]1O` [Paeoniflorin], the cell viability was determined as 83.6 ± 1.2%.

Regarding `CC(=O)Oc1ccccc1C(=O)O` [Aspirin], the cell viability was found to be 81.4 ± 1.1%. As for `C=CC(=O)Nc1cc2c(Nc3ccc(F)c(Cl)c3)ncnc2cc1OCCCN1CCOCC1` [Canertinib(CI-1033)], the figure is 84.2 ± 5%; as for `CC#CCn1c(N2CCC[C@@H](N)C2)nc2c1c(=O)n(Cc1nc(C)c3ccccc3n1)c(=O)n2C` [Linagliptin], 92.8 ± 5.3%; as for `CCCCCCNC(=O)n1cc(F)c(=O)[nH]c1=O` [Carmofur], 81.5 ± 1.1%. With `C[C@]1(O)C[C@@H](c2nc(-c3ccc4ccc(-c5ccccc5)nc4c3)c3c(N)nccn32)C1` [Linsitinib (OSI-906)], the cell viability was 57 ± 0.57%. As for `CC(=O)OCC(CCn1cnc2cnc(N)nc21)COC(C)=O` [Famciclovir], the figure is 80.4 ± 5.5%; as for `O=P(O)(O)C(O)(Cn1ccnc1)P(=O)(O)O` [Zoledronic Acid], 84.5 ± 7.6%; as for `Nc1nc(CC(=O)Nc2ccc(CCNC[C@H](O)c3ccccc3)cc2)cs1` [Mirabegron], 82.5 ± 4.6%. Under `O=C1c2c(O)ccc(O)c2C(=O)c2c(NCCNCCO)ccc(NCCNCCO)c21` [Mitoxantrone 2HCl] stands -0.766 ± 0.85%; under `COc1ccc(C2=N[C@@H](c3ccc(Cl)cc3)[C@@H](c3ccc(Cl)cc3)N2C(=O)N2CCNC(=O)C2)c(OC(C)C)c1` [Nutlin-3], 88.6 ± 1.8%.

`Cc1cccc(N(C)C(=S)Oc2ccc3ccccc3c2)c1` [Tolnaftate]: the cell viability amounted to 103 ± 6.7%. As for `COc1cc2nccc(Oc3ccc(NC(=O)Nc4cc(C)on4)c(Cl)c3)c2cc1OC` [Tivozanib (AV-951)], the figure is 59.7 ± 2.6%; as for `CC[C@]1(O)C[C@@H]2CN(CCc3c([nH]c4ccccc34)[C@@](C(=O)OC)(c3cc4c(cc3OC)N(C)[C@H]3[C@@](O)(C(=O)OC)[C@H](OC(C)=O)[C@]5(CC)C=CCN6CC[C@]43[C@@H]65)C2)C1` [Vinblastine sulfate], 35.1 ± 2.5%. Under `COc1cc(Nc2ncc(F)c(Nc3ccc4c(n3)N(COP(=O)(O)O)C(=O)C(C)(C)O4)n2)cc(OC)c1OC` [Fostamatinib (R788)] stands 29.5 ± 0.8%; under `Nc1[nH]cnc2ncnc1-2` [Adenine HCl], 98.1 ± 6.5%.

As for `CCCCCOC(=O)Nc1nc(=O)n([C@@H]2O[C@H](C)[C@@H](O)[C@H]2O)cc1F` [Capecitabine], the cell viability was 72.9 ± 5.9%. As for `Nc1ncn([C@H]2C[C@H](O)[C@@H](CO)O2)c(=O)n1` [Decitabine], the figure is 134 ± 7.4%; as for `COC(=O)C[C@](O)(CCCC(C)(C)O)C(=O)O[C@@H]1C(OC)=C[C@]23CCCN2CCc2cc4c(cc2[C@H]13)OCO4` [Homoharringtonine], 54 ± 5.4%. Under `COc1cccc2c1C(=O)c1c(O)c3c(c(O)c1C2=O)C[C@@](O)(C(C)=O)C[C@@H]3O[C@H]1C[C@H](N)[C@H](O)[C@H](C)O1` [Daunorubicin HCl] stands 14.4 ± 6.7%. With `O=c1[nH]c(=O)n([C@H]2C[C@H](O)[C@@H](CO)O2)cc1F` [Floxuridine], the cell viability amounted to 80 ± 3.9%. As for `C=CC(=O)Nc1cc(Nc2nccc(-c3cn(C)c4ccccc34)n2)c(OC)cc1N(C)CCN(C)C` [Osimertinib (AZD9291)], the figure is 2.66 ± 0.22%. As for `CS(=O)(=O)CCNCc1ccc(-c2ccc3ncnc(Nc4ccc(OCc5cccc(F)c5)c(Cl)c4)c3c2)o1`, the figure is 77.3 ± 25%; as for `Nc1nc(Cl)nc2c1ncn2[C@@H]1O[C@H](CO)[C@@H](O)[C@@H]1F` [Clofarabine], 98.8 ± 21%. Under `S=c1[nH]cnc2nc[nH]c12` [Mercaptopurine (6-MP)] stands 93.5 ± 3%; under `Nc1ccn([C@@H]2O[C@H](CO)[C@@H](O)C2(F)F)c(=O)n1` [Gemcitabine HCl], 79.5 ± 5%. For `Clc1ccc(C(c2ccccc2Cl)C(Cl)Cl)cc1` (stereo not given) [Mitotane], the cell viability amounted to 76.1 ± 3.1%. Under `CCN1CCN(c2ccc(Nc3cc(N(C)C(=O)Nc4c(Cl)c(OC)cc(OC)c4Cl)ncn3)cc2)CC1` stands 59.8 ± 5.6%. Under `COc1cc2ncnc(Nc3ccc(F)c(Cl)c3)c2cc1NC(=O)/C=C/CN1CCCCC1` stands 82.9 ± 3.8%; under `NC(=O)NO` [Hydroxyurea], 71.3 ± 11%; under `FC(F)(F)c1ccc(CNc2ccc(Cc3c[nH]c4ncc(Cl)cc34)cn2)cn1` [Pexidartinib (PLX3397)], 72.5 ± 5.8%. As for `CCN1CCN(Cc2ccc(Nc3ncc(F)c(-c4cc(F)c5nc(C)n(C(C)C)c5c4)n3)nc2)CC1` [Abemaciclib], the figure is 76.5 ± 6.7%; as for `Nc1ncn([C@@H]2O[C@H](CO)[C@@H](O)[C@H]2O)c(=O)n1` [Azacitidine], 104 ± 13%; as for `Cc1ccc(NC(=O)c2ccc(CN3CC[C@H](N(C)C)C3)c(C(F)(F)F)c2)cc1Nc1nccc(-c2cncnc2)n1` [Bafetinib (INNO-406)], 2.79 ± 1.9%.

Values taken from the supplement of paper PMC8773631.
